Screening data: PubChem, National Center for Advancing Translational Sciences (NCATS)
Sm TGR block: S. mansoni TGR enzyme inhibition; 360,000 tested, 3% active; Q962Y6; AID 485364; purified TGR, DTNB reduction, TNB absorbance 405 nm; Potency, µM (doses to about 114 µM), without a hit: at the top dose activity change, negative = inhibition, usual class: inhibitors; also: potency is read from the fitted curve at half-maximal effect; nearly all actives have a fitted effect of over 60% in size
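TGR 20 nM + NADPH 100 uM (dispensed conc.), cpd preinc 15 min RT; start with NADPH (500 uM addition) then DTNB (15 mM addition). Kinetic TNB absorbance, 405 nm filter. Four-parameter Hill fit across titration.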
Pf growth 96h: inhibits malaria parasite growth, 96 h; AID 504834; P. falciparum luciferase reporter growth, 96 h; 320,000 tested, 6.9% active; Potency, µM (titrated, usually from 28.7 µM), for the others: at the top dose activity change, negative = inhibition, most hits filed as inhibitors; also: potency is read from the fitted curve at half-maximal effect
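Infected RBCs, 2% Hct / 0.05% parasitemia final; luciferase-reporter P. falciparum; cpd 96 h, 37 C, 5% CO2; luciferase detection reagent; luminescence.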
HCMV antiviral: inhibitors of human cytomegalovirus. activity change, negative = inhibition, % at 57.5 µM. 410,000 tested, 4.5% active. AID 1259415. HFF cells, HCMV-luciferase reporter, 72 h; stronger effect = lower value; in the data active = activity change below about -60%; inconclusive = no clear call, values can overlap the other calls; inactive = above about -39%
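Luciferase read-out from HCMV-luciferase-infected HFFs (MOI 1 PFU/cell) 72 h post infection at 37C; compounds added after 16 h cell attachment; activity normalized between buffer-only basal and Salinomycin (10uM) inhibitor controls.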
Pf growth 48h: P. falciparum growth inhibition at 48 hours (one generation); P. falciparum luciferase growth in erythrocytes, 48 h; Potency, µM (doses to about 28.7 µM), for inactives: at the highest dose activity change, negative = inhibition, most hits filed as inhibitors; 310,000 tested, 5.9% active; AID 504832; also: potency is read from the fitted curve at half-maximal effect
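Firefly luciferase activity from engineered P. falciparum reports growth; inhibitors lower the luminescent signal. Cultures contained 2% hematocrit erythrocytes at 0.1% final parasitemia.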
Giardia FBPA inh: blocks Giardia fructose-bisphosphate aldolase activity | A8B2U2 | purified Giardia FBPA | Potency, µM (highest dose often 59.6 µM), for the others: top-dose activity, negative = inhibition, most hits filed as inhibitors | 290,000 tested, 0.71% active; also: potency is read from the fitted curve at half-maximal effect; nearly all actives have a fitted effect of over 55% in size
Target sequence (A8B2U2 whole entry, looked up): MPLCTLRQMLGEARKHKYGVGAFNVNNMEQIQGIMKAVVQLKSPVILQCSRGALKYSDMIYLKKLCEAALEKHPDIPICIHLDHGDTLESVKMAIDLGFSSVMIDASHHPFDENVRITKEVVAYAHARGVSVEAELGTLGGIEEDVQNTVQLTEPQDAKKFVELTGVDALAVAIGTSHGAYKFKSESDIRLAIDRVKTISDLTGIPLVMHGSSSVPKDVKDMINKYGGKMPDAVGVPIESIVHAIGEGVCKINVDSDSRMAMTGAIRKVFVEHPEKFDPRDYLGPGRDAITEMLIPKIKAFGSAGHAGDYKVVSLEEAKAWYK
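Giardia FBPA (40 nM reagent) was preincubated 10 min at RT with compound (up to 57.5 uM final), then substrate plus GAPDH/TPI/NAD/arsenate coupling system with diaphorase/resazurin was added; resorufin fluorescence (525/598 nm) was read after 20 min.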
* marks the source's active call; other numbers are inactive results; ? = inconclusive; . = no result shown; + = active, no number; ! = not confirmed by another sample; [ ] = remark or other dose. A selection: hits, their analogues and other compounds. The true share with any hit is near 14%. Unless noted, calls follow the shape of the dose curve; as a rule, active = well fitted curve in the direction sought with a large enough effect; inconclusive = small, poorly fitted or top-dose-only effect, or another doubt; inactive = no such curve, though single readings can be large; an effect the other way counts as inactive or inconclusive. % is scaled to controls: 0 for no effect and ±100 for the full control effect.

SMILES	Sm TGR block	Pf growth 96h	HCMV antiviral	Pf growth 48h	Giardia FBPA inh
COc1ccc(C(=O)N2CCC3(CCN(CC(C)C)CC3)CC2)cc1	.	.	.	.	1.5%
O=c1[nH]nc(-c2ccc([N+](=O)[O-])o2)c(=O)[nH]1	.	.	-93.2*	.	.
COc1ccc(C(=O)NCC(c2ccco2)N2CCCC2)cc1S(=O)(=O)N1CCCCC1C (centres undefined)	-18.2%	5.22µM*	-4.3	?	.
Cc1cc(C)c(NC(=O)C2CCCN2C)c(C)c1 (centres undefined)	-11.1%	8.28µM*	-16.0	38.7%	3.5%
COc1ccccc1C1CC(c2ccccc2)=NN1C(=O)c1ccccc1 (centres undefined)	13.0%	1.1%	61.2	0.37µM*	7.2%
Cc1noc(C)c1NC(=O)Nc1ccc2c(c1)C(=O)N([C@H](C)CO)C[C@H](C)[C@@H](CN(C)S(=O)(=O)c1ccc(Cl)cc1)OCCCC[C@@H](C)O2	.	.	6.5	.	.
COc1ccc(NC(=O)[C@@H](c2ccccc2)N2Cc3ccccc3C2=O)cc1OC	7.2%	.	5.7	.	.
C=CCn1c(C)cc(C(=O)COC(=O)/C=C/c2c(C)nn(C3CCS(=O)(=O)C3)c2Cl)c1C (centres undefined)	-16.2%	?	?	?	.
COCCCNC(=O)CS(=O)(=O)Cc1nc(-c2cccc(OC)c2)oc1C	?	32.8%	5.2	35.3%	-2.0%
O=C(COc1ccc(Br)cc1)N1CCN(S(=O)(=O)/C=C/c2ccccc2)CC1	-1.7%	11.7µM*	29.7	?	7.8%
CC(C)C1C(=O)N(Cc2cn(CCC3OCCO3)nn2)CCS(=O)(=O)N1Cc1ccc(-c2ccc(F)cc2Cl)cc1 (centres undefined)	.	.	-8.5	.	.
Cc1ccc(S(=O)(=O)N2CCC(C(=O)Nc3ccccc3N3CCCC3)CC2)c(C)c1	?	?	?	9.28µM*	.
Cc1cc(CNC(=O)CC2C(=O)NCCN2Cc2ccccc2C(F)(F)F)on1 (centres undefined)	35.5µM*	-3.4%	-32.2	?	-22.8%
Cc1cc2cc(CNC(=S)NC3CCCCC3)ccc2[nH]1	14.5%	-4.6%	-63.4*	-0.7%	0.6%
Cc1c(C(C)NC(=O)c2cc(COc3cccc4cnccc34)on2)cnn1C (centres undefined)	3.6%	8.28µM*	-85.5*	2.1%	?
O=C(NCC1CCCCC1)C1(CC2CC(c3ccc(Cl)cc3)=NO2)CCNCC1 (centres undefined)	?	?	6.4	?	3.5%
CC1CCCC(C)N1C(=O)COC(=O)CNC(=O)c1ccccc1 (centres undefined)	-4.6%	?	12.1	-0.7%	.
O=C(Nn1c(SCc2ccc(F)cc2)nc2ccsc2c1=O)c1ccccc1	3.4%	13.1µM*	34.6	38.8%	6.1%
CCCCOc1ccc(NC(=O)CN2CCN(CC)CC2)cc1	-21.5%	-33.4%	40.9	11.8%	?
CC(=O)c1cccc(-c2cnc3ccc(-c4cccc(CO)c4)nn23)c1	.	.	-95.2*	.	.
NCCNC[C@@H]1COC2(CCCCCCCCCCC2)O1	-1.3%	7.38µM*	46.9	8.28µM*	1.0%
CC(=O)c1c(C)[nH]c(C(=O)COc2ccc3ccc(=O)oc3c2)c1C	-5.7%	?	-9.6	10.4µM*	.
COc1ccc(NC(=O)CSc2nnc(-c3ccccc3Cl)n2Cc2ccco2)c(OC)c1	35.5µM*	.	38.6	?	13.8%
COc1ccc(Oc2c(OC)cc(NCc3ccc(CN)cc3)c3ncccc23)cc1	.	.	-11.5	.	.
CCOC(=O)[C@]12Cc3cc(OC)ccc3[C@H]1N(CC(=O)OC)C(=O)c1ccccc12	.	.	-10.9	.	.
SMILES	Sm TGR block	Pf growth 96h	HCMV antiviral	Pf growth 48h	Giardia FBPA inh
CCNc1ncc2nc(-c3cccs3)c(=O)n(Cc3cccc(OC)c3)c2n1	.	.	.	.	-2.1%
Cc1ccc(-c2csc(=S)n2CC(=O)OCC(=O)NC(C)C(C)C)cc1 (centres undefined)	-0.1%	0.0%	23.7	6.2%	-0.7%
O=C(NC1C=CS(=O)(=O)C1)c1sc2ccccc2c1Cl (centres undefined)	-0.5%	.	-84.3*	8.28µM*	-0.1%
CCOc1ccc2c(c1)[C@@H]1C=CC[C@@H]1[C@H](c1ccccc1Cl)N2	-7.5%	.	-7.5	.	.
CC(Sc1nc(-c2ccco2)nc2c1c(=O)n(C)c(=O)n2C)C(=O)O (centres undefined)	39.8µM*	3.2%	0.0	12.4%	7.5%
Cc1sc2ccccc2[n+]1CC(=O)c1ccccc1	-24.2%	-0.8%	.	72.0%	21.9%
COc1ccc(OC)c(NC(=O)c2ccc(CN3CCc4ccccc4C3)cc2)c1	2.9%	-28.3%	?	.	-5.3%
O=c1[nH]c(C2CCN(S(=O)(=O)/C=C/c3ccccc3)CC2)nc2c1nnn2Cc1ccc(F)cc1	7.6%	?	39.6	1.85µM*	-2.6%
CN(C)S(=O)(=O)c1ccc(N2CCCC2)c(C(=O)NCC2CCCCC2)c1	-14.9%	?	-38.7	9.28µM*	6.0%
O=C(NCc1ccco1)c1sc2cc(F)ccc2c1Cl	?	14.7µM*	?	111.3%	-0.7%
CC(C)CNc1cccc2c1S(=O)(=O)N[C@@H](C)CO2	.	.	7.9	.	.
CCN1CCN(c2cc(C)c3cc(NC(=O)c4cc(OC)cc(OC)c4)ccc3n2)CC1	2.5%	?	-89.6*!	?	0.8%
COc1cc(CNc2ccc(N3CCCC3)cc2)ccc1OCc1ccccc1	44.7µM*	7.9%	-1.6	8.28µM*	?
CC(C)c1ccc(NC(=O)C2Cc3ccccc3N2C(=O)c2ccccc2)cc1 (centres undefined)	22.1%	.	?	.	.
Cc1cccc(-n2c(SCC(=O)NCC3CCCO3)nc3ccccc3c2=O)c1C (centres undefined)	-10.9%	-44.3%	-2.3	?	.
CCN(CC)C(=O)Oc1ccc2oc(=O)cc(-c3cc4cccc(OC)c4o3)c2c1	2.2%	3.6%	10.3	0.0%	14.1%
CC(/C=N/n1c(-c2cccnc2)n[nH]c1=S)=C\c1ccccc1	17.2%	48.1%	-76.7*	37.1%	.
CN1C(=O)Cc2cc(S(=O)(=O)CCC(=O)N3CCN(c4ccccc4F)CC3)ccc21	-20.9%	.	-11.1	.	.
CN(C)S(=O)(=O)Oc1ccc(C(=O)Nc2cccc(Cl)c2)cc1	.	-0.2%	-20.3	0.0%	-24.6%
N#CC1=C(N)OC2=C(CN(Cc3ccccc3)C/C2=C\c2cccnc2)C1c1cccnc1 (centres undefined)	22.4µM*	22.2%	-32.4	?	?
CCOC(=O)c1c(C)nc2sc(C(=O)Nc3ccc(OC)cc3)c(N)c2c1-c1ccc(OC)cc1	7.1%	2.33µM*	?	.	2.9%
Cc1ccc(S(=O)(=O)c2nc(-c3ccco3)oc2N2CCC(C)CC2)cc1	39.8µM*	?	11.4	?	.
CCC(C)N(C(=O)Cn1nnc2ccccc21)C(C(=O)NCc1ccco1)c1cccc(OC)c1 (centres undefined)	0.0%	10.4µM*	14.5	-2.4%	0.5%
CN(Cc1ccc2nonc2c1)Cc1nc(CC2CC2)no1	-14.9%	2.33µM*	-10.0	38.5%	0.9%
O=C(CN1CCc2cc3c(cc2C1)OCCCO3)Nc1c(F)cccc1F	6.6%	?	2.0	5.6%	.
